# High-throughput results as filed in PubChem.
# GDH-TPI counter-1 = counter-screen for M. tuberculosis FBA inhibitors: GDH-TPI coupled enzymes. inhibition, % at 4.8 µM. AID 588335. 360,000 tested, 1.2% active. GDH-TPI coupled enzyme counterscreen, NADH absorbance; in the data active = inhibition above about 30%;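 also: 0% = DMSO wells and 100% = wells lacking the enzyme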
# BoNT A protease = BoNT A light chain protease inhibition; multiplex microsphere protease substrate cleavage, flow cytometry; 360,000 tested, 0.17% active; inhibition, % at 10 µM; also: plate controls were buffer without enzyme for full effect and enzyme alone for no effect
# FBA Mtb inh = Mtb fructose-bisphosphate aldolase inhibition; inhibition, % at 1 µM; 360,000 tested, 2.3% active; purified M. tuberculosis FBA, fluorescence read-out; in the data active = inhibition above about 27%;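 also: 0% = vehicle and 100% = reference inhibitor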
# Target sequence (P9WQA3 whole entry, looked up): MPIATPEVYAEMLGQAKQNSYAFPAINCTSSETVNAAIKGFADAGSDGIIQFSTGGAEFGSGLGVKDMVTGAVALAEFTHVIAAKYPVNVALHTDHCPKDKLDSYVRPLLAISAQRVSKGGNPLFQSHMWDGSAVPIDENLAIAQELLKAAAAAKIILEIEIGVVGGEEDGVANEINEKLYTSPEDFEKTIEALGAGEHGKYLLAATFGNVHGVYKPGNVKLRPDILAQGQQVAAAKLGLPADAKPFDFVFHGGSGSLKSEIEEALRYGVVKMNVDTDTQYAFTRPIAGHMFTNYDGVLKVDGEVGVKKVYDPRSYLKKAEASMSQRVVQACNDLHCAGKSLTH
# Autofluor counter = counter-screen for toxin protease inhibitors: compound fluorescence | compound autofluorescence counterscreen, microsphere flow cytometry; hits give high values | fluorescence intensity (concentration not given with the values) | 360,000 tested, 3.1% active | AID 624483; in the data active = fluorescence intensity above about 16000; inconclusive = no clear call, values can overlap the other calls
# Anthrax LF inh2 = anthrax lethal factor protease inhibition; P15917; multiplex microsphere protease cleavage assay, LF; inhibition, % at 10 µM; 360,000 tested, 0.12% active; AID 588501; also: plate controls were buffer without enzyme for full effect and enzyme alone for no effect
# BoNT-F LC inh = inhibitors of Botulinum neurotoxin F light chain protease; Multiplex microsphere protease cleavage assay, flow cytometry; inhibition, % at 10 µM; 360,000 tested, 0.22% active; AID 588497; in the data active = inhibition above about 35%, passing the limit was not always enough; inconclusive = no clear call, values can overlap the other calls; also: plate controls were buffer without enzyme for full effect and enzyme alone for no effect
# Mtb FBA confirm = confirmation of M. tuberculosis fructose-bisphosphate aldolase inhibitors. shares compounds with FBA Mtb inh. purified M. tuberculosis FBA, fluorescence read-out. inhibition, % at 1 µM. 5,600 tested, 78% active. AID 651616; in the data active = inhibition above about 27%;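 also: 0% = vehicle wells and 100% = reference inhibitor wells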
# GDH-TPI counter-2 = GDH-TPI inhibition counter-screen for FBA inhibitors. 5,600 tested, 81% active. shares compounds with FBA Mtb inh. GDH-TPI coupled enzyme counterscreen, fluorescence. inhibition, % at 1 µM. AID 652141; in the data active = inhibition above about 10%
# An asterisk follows results filed as active; ? = inconclusive; / = no result shown; + = active, no number. The list is not random: actives were taken first. Their share in the collection is about 6.7%. Rule as the data show it, unless noted: active = inhibition above about 30%; inconclusive = no clear call, values can overlap the other calls; inactive = below that.
SMILES,GDH-TPI counter-1,BoNT A protease,FBA Mtb inh,Autofluor counter,Anthrax LF inh2,BoNT-F LC inh,Mtb FBA confirm,GDH-TPI counter-2
Cc1ccc(/C=N/NC(=O)c2ccccc2OCc2ccc(F)cc2)o1,24,-1,94*,2009,-1,2,54*,47*
CCOC(=O)CC(=O)CSc1nc2c(c(C)c1C#N)CCC2,3,0,31*,2961,-2,-1,82*,47*
Cc1cc(Br)ccc1NC(=O)CSc1nnc(CN2CCOCC2)n1C,-10,-5,-2,3844,10,-17,/,/
COc1ccc(Cc2c(-c3cccc(Br)c3)nc3ccc(Cl)cn23)c(C)c1,/,8,-3,7038,18,-10,/,/
CCCCCn1c(NC(=O)c2ccco2)c(S(=O)(=O)c2ccc(C)cc2)c2nc3ccccc3nc21,24,10,96*,5921,6,-2,30*,21*
CC1=C(C#N)C(/C=N/OCc2ccc(Cl)cc2)CC(=O)N1 (stereo unspecified),6,1,35*,3975,-4,-4,22,17*
COc1ccc(-c2sc3cc4c(cc3c2C#Cc2ccc(N)cc2)OCO4)cc1,26,1,66*,3600,4,0,70*,66*
O=C(COC(=O)c1ccccc1NCCO)Nc1ccc(S(=O)(=O)NC2=NCCCCC2)cc1,18,0,84*,2869,-12,-13,84*,61*
O=[N+]([O-])c1cccc(S(=O)(=O)N2CCCCC2)c1,-7,0,2,3821,-5,24,/,/
CCc1nc(NCC(C)C)c(C#N)c2c1COC(C)(C)C2,1,0,-3,3133,-6,2,/,/
Cc1ccc(C2N=C(N)Nc3nc(=O)c4ccccc4n32)cc1 (stereo unspecified),3,-1,76*,6423,-14,-6,9,6
CCCCn1c(NC(=O)c2ccco2)c(S(=O)(=O)c2ccc(C)cc2)c2nc3ccccc3nc21,23,3,96*,3396,0,-12,73*,47*
Cc1cc(C)c(S(=O)(=O)c2ccc(C(C)(C)C)cc2)c(Cl)n1,1,-1,0,2806,4,12,/,/
Cc1cccn2c(=O)c3cc(C(=O)N4CCC5(CC4)OCCO5)n(C)c3nc12,4,-1,6,10037,3,3,/,/
COc1ccc(C(=O)C2CCCN(Cc3cc(Cl)ccc3O)C2)c(OC)c1 (stereo unspecified),-6,-2,0,3656,-3,-15,/,/
Nc1cccc(Nc2nc(OC(C(F)(F)F)C(F)(F)F)nc(OC(C(F)(F)F)C(F)(F)F)n2)c1,2,-1,-3,3099,-6,2,/,/
CC(C)C(=O)Nc1cccc(-c2nc3ncccc3o2)c1,7,1,35*,4203,-17,?,158*,125*
CCN1CCN(C(=O)Cc2ccccc2OC)CC1,-2,-1,1,6229,-4,-7,/,/
Cc1ccc2nc(SCC(=O)NCc3ccccc3Cl)nc(=O)n2c1,24,1,3,5240,2,7,/,/
Cc1cc2nc(/C=C/c3nc4cc(C)c(C)cc4[nH]3)[nH]c2cc1C,8,1,37*,3786,-1,-2,150*,85*
Cc1cc(OC(C)C(=O)NCC(O)c2ccccc2)c2c3c(c(=O)oc2c1)CCCC3 (stereo unspecified),6,1,81*,4685,0,1,169*,131*
O=C(CCc1ccc(S(=O)(=O)N2CCOCC2)cc1)Nc1ccccc1F,-3,0,-2,3432,9,-3,/,/
O=C(NCc1ccc(F)cc1)N1CCN(S(=O)(=O)c2ccccc2F)CC1,10,-1,1,3663,6,2,/,/
CC(C)c1ccc(N)c(S(=O)(=O)O)c1,4,0,2,4034,-4,0,/,/
C/C(CC(=O)Nc1ccccn1)=N\NC(=O)C(=O)Nc1cccc(C)c1,2,0,6,2750,3,-1,/,/
Cc1cc(C)n2nc(C(=O)OCC(=O)N(CC(C)C)CC(C)C)nc2n1,-5,0,0,4462,-3,-3,/,/
